From PubChem BioAssay AID485344 (National Center for Advancing Translational Sciences (NCATS), 2010)
Where “and” joins values, the source holds several entries; their conditions need not be identical. Identical values can stand only once. Among all 340,000 compounds or so, about 6,900 (2%) were called active. No stated cut-off is given here; in the data, active means inhibition above about 30%; inactive means below that, where a call was filed. Only a selection was taken, and actives are over-represented in it overall. A structure can be active in one record and inactive in another.

Molecular target: D(2) dopamine receptor (Homo sapiens) (UniProt P14416)
Experiment: HTS Assay for Allosteric Antagonists of the Human D2 Dopamine Receptor: Primary Screen for Antagonists; further: 0% is about no effect
Conditions: HEK293 TREx D2 cells, calcium flux, dopamine EC80; at 10 µM; stronger effect = higher value
Method in brief: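 Measurement of antagonist activity uses fluorescent calcium dye in inducible HEK293 T-REx D2 cells: 10 s baseline, compound addition with 180 s read, EC80 dopamine addition with a further 180 s read.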

D(2) dopamine receptor (Homo sapiens), sequence (P14416 whole entry, looked up): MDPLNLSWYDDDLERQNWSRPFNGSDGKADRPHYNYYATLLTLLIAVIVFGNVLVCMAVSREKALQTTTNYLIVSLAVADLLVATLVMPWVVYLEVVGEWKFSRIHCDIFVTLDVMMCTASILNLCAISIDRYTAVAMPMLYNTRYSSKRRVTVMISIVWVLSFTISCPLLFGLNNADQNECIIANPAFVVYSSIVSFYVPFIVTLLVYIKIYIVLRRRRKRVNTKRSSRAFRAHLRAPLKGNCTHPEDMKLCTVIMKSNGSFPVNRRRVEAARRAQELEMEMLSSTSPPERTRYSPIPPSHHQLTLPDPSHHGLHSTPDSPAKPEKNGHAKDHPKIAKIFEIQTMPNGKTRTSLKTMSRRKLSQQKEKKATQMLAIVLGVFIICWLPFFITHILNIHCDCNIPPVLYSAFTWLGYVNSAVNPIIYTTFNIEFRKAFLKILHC

| SMILES | inhibition |
| --- | --- |
| COc1ccc(CCNC(=O)c2cnc(Cl)c(Cl)c2)cc1 | 2.2% (inactive) |
| Cc1ccc(OCCNC(=O)CCNS(=O)(=O)c2ccc(Br)cc2)cc1 | 23.7% (inactive) |
| O=C(CCNC(=O)c1ccc(Br)cc1)NCC(c1ccco1)N1CCCCC1 (centres undefined) | 17% (inactive) |
| O=C(NC1CCCCC1)c1cc(C2CC2)on1 | -9.03% (inactive) |
| Cc1cc(C)n2nc(C(=O)OCC(=O)N(C)CC(=O)Nc3ccc(F)cc3)nc2n1 | 7.08% (inactive) |
| CN(C)CCOCCOc1ccc(Cl)c2ccccc12 | -4.55% (inactive) |
| CC(CCc1ccccc1)NC(=O)c1cnc(Cl)c(Cl)c1 (centres undefined) | 43.2% (active) |
| COc1ccc(-c2c(C#Cc3ccccc3)c3ccccc3n2C)cc1 | 9.11% (inactive) |
| CC1CCc2sc(C(=O)NCC(c3ccco3)N3CCCCC3)cc2C1 (centres undefined) | -22% (inactive) |
| CCOc1ccc(NC(=O)Nc2ccc(N(C)C(C)=O)cc2)cc1 | 31.6% (active) |
| CC(=O)N1c2ccc(S(=O)(=O)NCCC(=O)N(C)C3CCCCC3)cc2CC1C (centres undefined) | -4.33% (inactive) |
| CCCC1C(=O)N2C(N(C)C)=Nc3ccc(C)cc3N2C1=O (centres undefined) | -7.75% (inactive) |
| CCC(CC)C(=O)N1CCN(c2cccc(C)c2C)CC1 | -16.7% (inactive) |
| CCC(C)C(N=C1NS(=O)(=O)c2ccccc21)C(=O)N1CCC(C)CC1 (centres undefined) | 17% (inactive) |
| CCOC(=O)N1CCN(C(=O)COC(=O)c2cccc(S(C)(=O)=O)c2)CC1 | -13.9% (inactive) |
| C#CCOCCOCCOCCNc1nc(N2CCN(C(=O)CCCCCCCCCCNC(=O)Cn3cc(CCCCCN)nn3)CC2)nc(N2CCN(C(=O)CCCCCCCCCCNC(=O)[C@H](CO)n3cc(CCCSC)nn3)CC2)n1 | 1.73% (inactive) |
| Cc1ccc(Cl)cc1NC(=O)COC(=O)C1CCCCC1 | -6.03% (inactive) |
| COc1cc(CNCc2cccs2)cc(Br)c1OC | -4.22% (inactive) |
| CCCCCCSc1ccc([C@@H]2[C@@H]3C(=O)N(CC)C(=O)[C@@H]3[C@]3(C(=O)OC)CCCCN23)cc1OC | 6.12% (inactive) |
| CN1C(C(=O)NCc2ccco2)CC2Cn3c(nc4ccccc43)C21 (centres undefined) | 12.7% (inactive) |
| CC(C)c1ccc2c(c1)c(SC(C)(C)C)c(CC(C)(C)C(=O)O)n2Cc1ccc(Cl)cc1 | 6.19% (inactive) and 47.1% (active) |
| CCn1c(C)nc2c1C(=O)c1ccccc1C2=O | 34.8% (active) |
| CCOC(=O)CN(Cc1ccc(OC)c(OC)c1)S(=O)(=O)c1ccc(OC)cc1 | -14% (inactive) |
| Cc1ccc(S(=O)(=O)N(C)CC(=O)OCC(=O)N2CC(=O)Nc3ccccc32)cc1 | 36.8% (active) |
